Active and inactive are the calls of the source. Calls follow the shape of the dose curve; as a rule, active = well fitted curve in the direction sought with a large enough effect in the repeat runs; inconclusive = weak or mixed curves; inactive = flat fitted curve, though single readings scatter.
assay: qHTS assay to test for compound auto fluorescence at 590 nm (red) in HEK293 cell free culture (AID 720683); conditions: cell-free medium autofluorescence, Ex540/Em590 red; series mostly up to 91.3 µM; fluorescence, % of fluorescent control: at the top concentration
Description: U.S. Tox21 Program National Center for Advancing Translational Sciences [NCATS] NIH Chemical Genomics Center [NCGC] U.S. Environmental Protection Agency [EPA] National Institutes of Environmental Health Sciences [NIEHS] National Toxicology Program [NTP] U.S. Food and Drug Administration [FDA] Tox21 Assay Overview: Compound auto fluorescence often interferes with screening of the compound library against various biological targets and signaling pathways. Some of these compounds may have fluorophoric properties. Such properties may interfere with the assay outputs resulting in false positives and/or negatives. To decrease such complications and ensure the compound activities are relevant in terms of biological response, the Tox21 10K compound library was screened for auto fluorescence. From the fluorophores used as reporter signals in our screening assays, the auto fluorescence equivalencies of compounds against three fluorophores have been evaluated: Triamterene, Fluorescein and Rose Bengal sodium for blue, green and red fluorescence, respectively. The fluorescence intensities were measured using Excitation/Emission wavelengths at 405/460nm, 485/535nm and 540/590nm for blue, green and red labels, respectively. This assay includes the red fluorescence data.
Tox21 Assay Protocol Summary: 5 uL of culture medium (DMEM containing 10% FBS) per well was dispensed into black wall/clear bottom 1536-well plates using a Multidrop Combi Dispenser (ThermoFisher Scientific, Waltham, MA). After 23 nL compound or DMSO vehicle was transferred into assay plate by a pintool work station (Kalypsys, San Diego, CA), fluorescence intensities in the assay plates were measured by an Envision (PerkinElmer, Shelton, CT) plate reader using three labels for measuring blue, green and red fluorescence at […] 460, 535 and 590nm respectively.
% is scaled to controls: 0 for no effect and ±100 for the full control effect.

SMILES | fluorescence, % of fluorescent control | outcome
C#CCO | -0.352% (inactive) | 
N#Cc1sc2c(=O)c3ccccc3c(=O)c=2sc1C#N | -0.49% (inactive) | 
CCC[CH2][Sn]([CH2]CCC)([CH2]CCC)[CH2]CCC | 0.116% (inactive) | 
COCCC#N | 0.0138% (inactive) | 
CN1[C@@H]2CC[C@H]1CC(O)C2 (stereo not given in full) | -0.109% [at 95.7 µM] (inactive) | 
ClC1(Cl)C2(Cl)C3(Cl)C4(Cl)C(Cl)(Cl)C5(Cl)C3(Cl)C1(Cl)C5(Cl)C24Cl (stereo not given) | -0.0344% (inactive) | 
CN(C)C(=S)SSC(=S)N(C)C |  | inactive
C=C(C)C(=O)[O][Sn]([CH2]CCC)([CH2]CCC)[CH2]CCC | 0.22% (inactive) | 
O.O.O.O=C([O-])[C@H]([O-])[C@@H]([O-])C(=O)[O-].O=C([O-])[C@H]([O-])[C@@H]([O-])C(=O)[O-].[K+].[K+].[Sb+3].[Sb+3] | -0.0871% (inactive) | 
S=C=NCCc1ccccc1 | -0.121% (inactive) | 
[Cl][Hg][c]1ccccc1 | 0.17% (inactive) | 
O=NN(CCO)CCO | 0.144% (inactive) | 
CO/N=C(/C1=NOCCO1)c1ccccc1Oc1ncnc(Oc2ccccc2Cl)c1F | -0.034% (inactive) | 
CC(=O)[O-].CC(=O)[O-].O.O.O.[Pb+2] | -0.0137% (inactive) | 
COC(=O)N(OC)c1ccccc1COc1ccn(-c2ccc(Cl)cc2)n1 | 0.287% (inactive) | 
ClSC(Cl)(Cl)Cl | -0.238% (inactive) | 
COP(=S)(NC(C)C)Oc1ccc(C)cc1[N+](=O)[O-] (stereo not given) | -0.176% (inactive) | 
CC(Cc1ccc2c(c1)OCO2)NO (stereo not given) | 0.126% [at 95.7 µM] (inactive) | 
COC(=O)c1cc(Oc2ccc(Cl)cc2Cl)ccc1[N+](=O)[O-] | 0.147% (inactive) | 
O=C(N[C@@H]1N=C(c2ccccc2F)c2cccc3c2N(CC3)C1=O)c1cc2ccccc2[nH]1 | 0.185% [at 46 µM] (inactive) | 

SMILES | fluorescence, % of fluorescent control | outcome
CC(C)N(C(=O)CCl)c1ccccc1 |  | inactive
CC(C)[C@@H](Nc1ccc(C(F)(F)F)cc1Cl)C(=O)OC(C#N)c1cccc(Oc2ccccc2)c1 (stereo not given in full) | -0.126% (inactive) | 
O=S1OCC2C(CO1)C1(Cl)C(Cl)=C(Cl)C2(Cl)C1(Cl)Cl (stereo not given) |  | inactive
O=C(NC(=O)c1c(F)cccc1F)Nc1ccc(Oc2ccc(C(F)(F)F)cc2Cl)cc1F | 0.103% (inactive) | 
Fc1ccc(C(OCCN2CCN(CCCc3ccccc3)CC2)c2ccc(F)cc2)cc1 | 0.122% [at 46 µM] (inactive) | 
C=CCBr | 0.0536% [at 95.7 µM] (inactive) | 
Cc1ccn2nc(S(=O)(=O)Nc3c(F)cccc3F)nc2n1 | -0.0333% (inactive) | 
Cc1ccc2cc3c(ccc4ccccc43)c3c2c1CC3 | -0.245% [at 46 µM] (inactive) | 
CCCN | 0.285% (inactive) | 
O=[N+]([O-])c1ccc(CCl)cc1 | -0.0158% (inactive) | 
NC1CCC(CC2CCC(N)CC2)CC1 (stereo not given) | -0.085% (inactive) | 
[Cl-].[Cl-].[Cl-].[Yb+3] | -0.127% (inactive) | 
CC(=O)[O][Sn]([c]1ccccc1)([c]1ccccc1)[c]1ccccc1 | -0.0973% (inactive) | 
CNN | -0.0625% [at 95.7 µM] (inactive) | 
CC(=O)[O-].CC(=O)[O-].CC(=O)[O-].[Sb+3] | -0.102% [at 3.72 µM] (inactive) | 
CCC1(CC)C(=O)N=C(O)NC1=O | -0.0283% (inactive) | 
O=[N+]([O-])c1cccc2cccc([N+](=O)[O-])c12 | -0.0578% (inactive) | 
O=C(O)[C@H](O)[C@@H](O)C(=O)O | 0.172% (inactive) | 
O=C(NC(=O)c1ccccc1Cl)Nc1ccc(OC(F)(F)F)cc1 | 0.0015% (inactive) | 
C=Cc1cccc(CCl)c1 | 0.0079% [at 203 µM] (inactive) | 
